# Results taken from PubChem BioAssay (NCI).
# About 79,000 compounds went through this panel and 15% of them were active in at least one assay; those are over-represented in the sample as a whole. Values without a mark were called inactive. Activity calls are given as the source filed them. Cut-off read from the data, not from the text of the source: active = growth inhibition above about 70%; inactive = the rest. Where a SMILES comes first, the peptide text is derived from it. [ ]: non-standard residue; d: D form. The star is where a group is joined. ξ: configuration not given here. ξAsp(βξ-Me) = CC(C(=O)O)C(N)C(=O)O; X11 = CC(N*)C1NC(=O)C2CCCCN2C1=O; ξAbu(3ξ-NH2) = CC(N)C(N)C(=O)O; X10 = CCC(C)CCC/C=C/CC(=O)*
# How the values were obtained:
# [1] = NCI Yeast Anticancer Drug Screen. Data for the rad50 strain (AID 155);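 note: 0% = growth of vehicle-only cultures of the same strain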; conditions: S. cerevisiae rad50 strain growth inhibition; at 50.0 µM; stronger effect = higher value
# Method in brief: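 Cells are treated with compound, grown, and their growth is then scored against vehicle-only cultures of the same repair-deficient yeast strain.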
# [2] = NCI Yeast Anticancer Drug Screen. Data for the mec2-1 strain (AID 157); conditions: S. cerevisiae mec2-1 strain, at 50.0 µM, stronger effect = higher value
# Method in brief: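 Each compound was tested on mec2-1 yeast, a strain altered in DNA damage repair or cell cycle control. Growth inhibition is reported relative to vehicle.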
# [3] = NCI Yeast Anticancer Drug Screen. Data for the sgs1 mgt1 strain (AID 161);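 note: 0% = growth of cultures given vehicle only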; conditions: S. cerevisiae sgs1 mgt1 strain, at 50.0 µM, stronger effect = higher value
# Method in brief: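 Test agents were incubated with a DNA-repair-mutant yeast strain. Growth was then read and compared against vehicle-treated controls.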
# [4] = NCI Yeast Anticancer Drug Screen. Data for the cln2 rad14 strain (AID 165);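 note: 0% = growth equal to vehicle treated cultures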; conditions: S. cerevisiae cln2 rad14 strain, at 50.0 µM, stronger effect = higher value
# Method in brief: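 Test compounds were added to cln2 rad14 yeast cultures; inhibition of growth was then determined by comparison with vehicle treatment.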
# [5] = NCI Yeast Anticancer Drug Screen. Data for the bub3 strain (AID 167); conditions: S. cerevisiae bub3 mutant strain, at 50.0 µM, stronger effect = higher value
# Method in brief: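 Part of a panel of yeast mutants defective in DNA damage repair or cell cycle regulation. Each strain is grown with compound, and inhibition is calculated relative to solvent-treated cultures.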
# [6] = NCI Yeast Anticancer Drug Screen. Data for the mlh1 rad18 strain (AID 175); conditions: S. cerevisiae mlh1 rad18 strain growth inhibition; at 50.0 µM; stronger effect = higher value
# Method in brief: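 Inhibition values reflect reduced growth of mutant yeast versus vehicle-treated controls following compound exposure; the mutations affect DNA damage repair.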
Compound,growth inhibition [1],growth inhibition [2],growth inhibition [3],growth inhibition [4],growth inhibition [5],growth inhibition [6]
OC1CC2CCCCC2CC1C1CCCCC1 (stereo not drawn),4.15%,-11.2%,-7.25%,-25.6%,-23.7%,0.85%
Cc1ccc(S(=O)(=O)Nn2c(O)c(C#N)c(-c3ccc(Cl)cc3)c(C#N)c2=O)cc1,1.3%,20.3%,11.2%,11.5%,15.5%,32.3%
CCCCCCCCCCCCCCCCCC(=O)NCC[N+](C)(C)C,99% (active),99.5% (active),99.4% (active),98.8% (active),98.8% (active),99.2% (active)
CCC(C)CCC/C=C/CC(=O)NC(CC(=O)O)C(=O)NC(C(=O)NC(CC(=O)O)C(=O)NCC(=O)NC(CC(=O)O)C(=O)NCC(=O)NC(C(=O)NC(C(=O)N1CCCC1C(=O)NC(C)C1NC(=O)C2CCCCN2C1=O)C(C)C)C(C)N)C(C)C(=O)O (stereo not drawn) (X10-D[ξAsp(βξ-Me)]DGDG[ξAbu(3ξ-NH2)]VP-X11; configuration not given here),-38.3%,-42.5%,-56.2%,-67.4%,-29.5%,-25.9%
COc1ccc(/C=C2\N=C(c3cc(OC)c(OC)c(OC)c3)OC2=O)cc1Br,-6.95%,-6.7%,21.6%,-0.4%,6.2%,2.1%
COc1cc(C2c3cc4c(cc3OC(C)(N3CCCC3)C2C)OCO4)cc(OC)c1OC (stereo not drawn),-25.4%,6.95%,-9.8%,14.2%,-2.55%,0.25%
Cc1ccc(S(=O)(=O)OC2C(OC(=O)c3ccccc3)OCC(O)C2O)cc1 (stereo not drawn),23.6%,2.45%,6.1%,-11.8%,6.5%,3.35%
COc1ccc(OC)c(/C=C/c2cnnc3ccccc23)c1,12.6%,12.8%,19.2%,-2.95%,6.75%,32%
C=C1C(=O)O[C@@H]2C[C@]3(C)[C@@H](C[C@H]12)[C@](C)(O)CC[C@@H]3O,5.65%,-10.1%,1.5%,-37.5%,7.5%,0.3%
COc1ccc(C2(C3NCCC4=C3CCCC4)CC2)cc1 (stereo not drawn),11.9%,-5.75%,32%,-4.1%,-3.7%,23.6%
O=[N+]([O-])c1nccn1CCC[n+]1ccc2ccccc2c1,-25.4%,-7.7%,-8.6%,-2%,-13.8%,-17%
Cc1[nH]nc2c1NC(=O)OC(C)C2 (stereo not drawn),11.8%,-2.9%,0.9%,-9.85%,-2.85%,2.9%
COC1=C(N(C)C)C(=O)c2ccccc2C1=O,21.4%,0.55%,11.4%,7.3%,-15.3%,4.55%
Cc1ccccc1[B-]12OCC[N+]1(CNC(=O)c1ccccc1O)CCO2 (stereo not drawn),26%,-2.1%,3.5%,16.6%,1.35%,8.5%
CC(C)(N)COCOCC(C)(C)N,6.8%,-5.35%,-1.15%,2.4%,5.8%,0%
CN(c1nc(=[N+](C)C)ss1)C1CCCCC1,9.4%,17.2%,16.1%,-39.5%,-12.8%,15.2%
COc1ccc(C(=O)C(C)(CCC#N)CCC#N)cc1,-10.3%,-6.3%,3.25%,-44.6%,14.3%,2.3%
C=C(C)COc1ccc(-c2ccccc2)cc1,24.5%,7.35%,8%,-4.95%,-3.85%,-3.2%
CCCCN(CCCC)c1c([N+](=O)[O-])c(=O)nc2ccccn12,21.1%,-3.35%,5.7%,11.7%,11.2%,37.9%

Compound,growth inhibition [1],growth inhibition [2],growth inhibition [3],growth inhibition [4],growth inhibition [5],growth inhibition [6]
CC(=O)OCC(OC(C)=O)C(OC(C)=O)C(OC(C)=O)C1OC(=O)C(OC(C)=O)C1OC(C)=O (stereo not drawn),0.5%,-12%,3.8%,2.25%,-0.75%,9.9%
COC(=O)C1(C)C(=O)NC(=O)CC1C (stereo not drawn),9.65%,0%,1%,-30.5%,-2.5%,-3.2%
COC(=O)c1ccncc1,-2.6%,2.95%,-2.8%,-35.8%,10.4%,-0.45%
CC(=O)OC1C(=O)C2C(CC=C3CC(O)CC(O)C32C)C2CCC(C(C)C3CC(C)C(C)(C)O3)C12C (stereo not drawn),-31.3%,-5.15%,-29.8%,-10.4%,-10.8%,-25.6%
CCOC(=O)CCC(=O)C(=O)OCC,13.1%,-24.8%,13.2%,20.9%,1.4%,20.1%
Cc1ccc2[nH]c(=S)[nH]c(=S)c2c1,19.9%,5%,13.2%,-19.8%,-33.2%,36%
COC(=O)CC1C2C=CN(C(=O)OC)N(C(=O)OC)C21 (stereo not drawn),-3.3%,4.25%,6.35%,10.8%,5.7%,3.9%
CCCCCC(C)(C)O,7.6%,-6.55%,-3.9%,-40.9%,4.75%,-4.75%
NNS(=O)(=O)c1ccc(Oc2ccc(S(=O)(=O)NN)cc2)cc1,10.8%,10.1%,24.6%,-4.9%,14.9%,30.9%
Cc1ccc(S(=O)c2cccs2)cc1 (stereo not drawn),2.15%,-28.1%,-49%,-38.9%,-18%,-28.8%
COc1ccc(/C=C/C(=O)c2sc(NC(=S)NC(=O)c3ccc(Cl)cc3)nc2C)cc1OC,16.2%,13.2%,28.6%,9.8%,-1.6%,7.2%
COc1cc(=O)n2c3ccccc3n(C)c2c1C#N,-9.75%,-16.9%,-0.95%,-0.25%,-4.35%,41.8%
N#CCc1csc(-c2ccccc2)n1,26.6%,16.8%,6.2%,15.2%,1.55%,27%
NNC(=O)CSc1ncnc2nc[nH]c12,1.3%,9.8%,0.55%,-3%,9.65%,-0.5%
COc1ccc(C(=O)NC(=S)Nc2cc(C(F)(F)F)ccc2Cl)cc1,-18.6%,0.1%,-11.2%,84.8% (active),-3.8%,11.7%
CSc1ncc2c(C#N)c3sc4ccccc4n3c(=O)c2n1,14.8%,-8.05%,32.4%,12.4%,26.5%,-21.1%
COc1ccc(C2c3cc4c(cc3OC(C)(O)C2C)OCO4)c(OC)c1OC (stereo not drawn),3.45%,5.7%,-1.4%,-9.25%,-5.1%,18.9%
CN(C)CCNC(=O)c1cccc(C(C)(C)C)c1[N+](=O)[O-],-11.2%,-30.1%,-18.9%,0.35%,-19.1%,-20%
CC(C)C(=O)/C=C/c1ccc(Br)cc1,29.9%,-4.95%,1%,2.6%,-14.8%,24.9%
